# Measured values from the supplement of paper PMC8728848.
# The full list was thinned out, with the strongest signals kept by preference.
# Columns and labels:
# Assay in all cases: glycan array binding signal (z-score within array); higher = stronger binding
# Settings in all cases: glycan notation: IUPAC condensed, linker removed
# [1] = target: Fuc(a1-2)Gal(b1-3)GlcNAc(b1-3)Gal(b1-4)Glc
# Procedure, shortened: (§1)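 Glycan array data were curated from 3228 arrays in the Consortium for Functional Glycomics database and kept only where the protein sequence was available. Glycan names were converted to IUPAC-condensed notation, and columns mapping to the same glycan were averaged. The binding signal is a within-array Z-score, averaged across arrays of the same protein sequence at different concentrations or buffers and across linkers. Negative Z-scores can be read as non-binding.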
# Fuc(a1-2)Gal(b1-4)Glc = target: Fuc(a1-2)Gal(b1-4)Glc
# Procedure, shortened: as §1
# [2] = target: Fuc(a1-2)Gal(b1-4)GlcNAc(b1-3)GalNAc
# Procedure, shortened: as §1
# [3] = target: Fuc(a1-2)Gal6S(b1-3)GlcNAc
# Procedure, shortened: as §1
# [4] = target: Fuc(a1-2)[Gal(a1-3)]Gal(b1-4)[Fuc(a1-3)]GlcNAc
# Procedure, shortened: as §1
# [5] = target: Fuc(a1-2)[GalNAc(a1-3)]Gal(b1-3)GalNAc(b1-3)Gal(a1-4)Gal(b1-4)Glc
# Procedure, shortened: as §1
# [6] = target: Fuc(a1-2)[GalNAc(a1-3)]Gal(b1-4)GlcNAc(b1-2)Man(a1-3)[Fuc(a1-2)[GalNAc(a1-3)]Gal(b1-4)GlcNAc(b1-2)Man(a1-6)]Man(b1-4)GlcNAc(b1-4)GlcNAc
# Procedure, shortened: as §1
# [7] = target: Fuc(a1-3)[Gal(b1-4)]GlcNAc(b1-3)GalNAc
# Procedure, shortened: as §1
# [8] = target: Gal(a1-3)Gal(b1-4)GlcNAc(b1-2)Man
# Procedure, shortened: as §1
# Gal(a1-4)GlcNAc = target: Gal(a1-4)GlcNAc
# Procedure, shortened: as §1
# Gal(b1-3)Gal(b1-4)GlcNAc = target: Gal(b1-3)Gal(b1-4)GlcNAc
# Procedure, shortened: as §1
# Gal(b1-3)GalNAc(b1-3)Gal = target: Gal(b1-3)GalNAc(b1-3)Gal
# Procedure, shortened: as §1
# [9] = target: Gal(b1-3)GalNAc(b1-4)Gal(b1-4)Glc
# Procedure, shortened: as §1
# [10] = target: Gal(b1-3)GalNAc(b1-4)[Neu5Ac(a2-3)]Gal(b1-4)Glc
# Procedure, shortened: as §1
# [11] = target: Gal(b1-3)[Neu5Ac(a2-6)]GalNAc
# Procedure, shortened: as §1
# [12] = target: Gal(b1-4)GlcNAc(b1-2)Man(a1-3)[Gal(b1-4)GlcNAc(b1-2)Man(a1-6)]Man(b1-4)GlcNAc(b1-4)GlcNAc
# Procedure, shortened: as §1
# [13] = target: Gal(b1-4)GlcNAc(b1-2)Man(a1-3)[Man(a1-6)]Man(b1-4)GlcNAc(b1-4)GlcNAc
# Procedure, shortened: as §1
# [14] = target: Gal(b1-4)GlcNAc(b1-2)[Gal(b1-4)GlcNAc(b1-6)]Man(a1-6)[Gal(b1-4)GlcNAc(b1-2)Man(a1-3)]Man(b1-4)GlcNAc(b1-4)[Fuc(a1-6)]GlcNAc
# Procedure, shortened: as §1
# [15] = target: Gal(b1-4)GlcNAc(b1-3)Gal(b1-3)GlcNAc
# Procedure, shortened: as §1
# [16] = target: Gal(b1-4)GlcNAc(b1-3)Gal(b1-4)GlcNAc
# Procedure, shortened: as §1
# [17] = target: Gal(b1-4)GlcNAc(b1-3)Gal(b1-4)GlcNAc(b1-3)Gal(b1-4)GlcNAc(b1-3)Gal(b1-4)GlcNAc(b1-3)Gal(b1-4)GlcNAc(b1-2)Man(a1-3)[Gal(b1-4)GlcNAc(b1-3)Gal(b1-4)GlcNAc(b1-3)Gal(b1-4)GlcNAc(b1-3)Gal(b1-4)GlcNAc(b1-3)Gal(b1-4)GlcNAc(b1-2)Man(a1-6)]Man(b1-4)GlcNAc(b1-4)GlcNAc
# Procedure, shortened: as §1
# [18] = target: Gal3S(b1-3)[Fuc(a1-4)]GlcNAc
# Procedure, shortened: as §1
# Gal3S(b1-4)Glc = target: Gal3S(b1-4)Glc
# Procedure, shortened: as §1
# Gal6S(b1-3)GlcNAc6S = target: Gal6S(b1-3)GlcNAc6S
# Procedure, shortened: as §1
# Gal6S(b1-4)Glc = target: Gal6S(b1-4)Glc
# Procedure, shortened: as §1
# Gal6S(b1-4)Glc6S = target: Gal6S(b1-4)Glc6S
# Procedure, shortened: as §1
# Gal6S(b1-4)GlcNAc = target: Gal6S(b1-4)GlcNAc
# Procedure, shortened: as §1
# Gal6S(b1-4)GlcNAc6S = target: Gal6S(b1-4)GlcNAc6S
# Procedure, shortened: as §1
# GalNAc3S(b1-4)GlcNAc3S = target: GalNAc3S(b1-4)GlcNAc3S
# Procedure, shortened: as §1
# GalNAc4S6S(b1-4)GlcNAc = target: GalNAc4S6S(b1-4)GlcNAc
# Procedure, shortened: as §1
binder,measurement,setting,value
Epa1to9 (Candida glabrata) (protein) MGSSHHHHHHSSGLVPRGSHMTSSNDISLASKDPTTFPLGCSPDITTPKKGLSMELYSYDFRKKGSYPCWDAAYLDPNYPRTGYKSHRLLAKVDGVTGNINFYYHATKGCTPQLGHLPASYNYPKPLTMTNFTMLLYGYFRPKVTGFHTFTISADDLLFVNFGAGNAFDCCRRDSSADHFGNYQAYAIWGSKTAKDELTVHLDAGVYYPIRLFYNNRDYHGALSFTFKTESNENTVSDFSEYFFSLDDTEEGCPGLISYD,glycan array binding signal (z-score),[1],-0.354
same,glycan array binding signal (z-score),Fuc(a1-2)Gal(b1-4)Glc,-0.307
same,glycan array binding signal (z-score),[2],-0.34
same,glycan array binding signal (z-score),[3],0.035
same,glycan array binding signal (z-score),[4],-0.276
same,glycan array binding signal (z-score),[5],-0.349
same,glycan array binding signal (z-score),[6],-0.318
same,glycan array binding signal (z-score),[7],-0.293
same,glycan array binding signal (z-score),[8],0.008
same,glycan array binding signal (z-score),Gal(a1-4)GlcNAc,1.94
same,glycan array binding signal (z-score),Gal(b1-3)Gal(b1-4)GlcNAc,4.22
same,glycan array binding signal (z-score),Gal(b1-3)GalNAc(b1-3)Gal,3.67
same,glycan array binding signal (z-score),[9],4.67
same,glycan array binding signal (z-score),[10],2.83
same,glycan array binding signal (z-score),[11],4.47
same,glycan array binding signal (z-score),[12],1.17
same,glycan array binding signal (z-score),[13],-0.161
same,glycan array binding signal (z-score),[14],3.13
same,glycan array binding signal (z-score),[15],-0.107
same,glycan array binding signal (z-score),[16],-0.064
same,glycan array binding signal (z-score),[17],0.122
same,glycan array binding signal (z-score),[18],-0.345
same,glycan array binding signal (z-score),Gal3S(b1-4)Glc,-0.283
same,glycan array binding signal (z-score),Gal6S(b1-3)GlcNAc6S,4.86
same,glycan array binding signal (z-score),Gal6S(b1-4)Glc,5.05
same,glycan array binding signal (z-score),Gal6S(b1-4)Glc6S,7.26
same,glycan array binding signal (z-score),Gal6S(b1-4)GlcNAc,4.98
same,glycan array binding signal (z-score),Gal6S(b1-4)GlcNAc6S,10.6
same,glycan array binding signal (z-score),GalNAc3S(b1-4)GlcNAc3S,-0.353
same,glycan array binding signal (z-score),GalNAc4S6S(b1-4)GlcNAc,-0.346
